DT40 TDP1 CPT: growth inhibition of DT40 Tdp1-/-;hTDP1 cells with camptothecin (screen for TDP1 inhibitors). 12% of 420,000 active. chicken DT40 Tdp1-/-;hTDP1 cells + 20 nM CPT, ATP luminescence, 48 h. Potency, µM (doses to about 46.2 µM), inactives show top-dose activity change, negative = growth inhibition, most hits filed as inhibitors; note: potency is the fitted concentration of half-maximal effect; % is set by controls: 0 for no effect and ±100 for the full control effect; nearly all actives have a fitted effect of over 55% in size
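Chicken DT40 Tdp1-/- cells stably complemented with human TDP1 were seeded at 400 cells/well in medium containing 20 nM camptothecin, exposed to pin-transferred compounds, and grown at 37 °C for at least 48 hr. Viability was read as ATP luminescence.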
HepG2 tox: HepG2 cytotoxicity, counter-screen for TGF-b inhibitors; 0.76% of 410,000 active; Potency, µM (doses to about 46.1 µM), for inactives: at the highest dose activity change, negative = cytotoxicity, usual class: cytotoxic; HepG2 CAGA-GFP viability, ATP luminescence, 18 h; note: potency is the fitted concentration of half-maximal effect
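HepG2 CAGA-GFP cells (1000/well, DMEM with 1% FBS) received compound, then TGF-beta at 500 pg/mL final, and were incubated 18 hours at 37 degrees C. Viability was read by CellTiter-Glo luminescence. Media-only wells were set as complete cell-killing and DMSO as no toxicity.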
ASM inhibitor: inhibitors of human secretory acid sphingomyelinase | P17405 | Potency, µM (top dose mostly 57.5 µM), for inactives: top-dose activity change, negative = inhibition, most hits filed as inhibitors | 0.006% of 340,000 active | AID 504937 | placental ASM, HMU-PC fluorogenic substrate, 60 min; note: potency is the fitted concentration of half-maximal effect
Target sequence (P17405 47-631 limits assumed): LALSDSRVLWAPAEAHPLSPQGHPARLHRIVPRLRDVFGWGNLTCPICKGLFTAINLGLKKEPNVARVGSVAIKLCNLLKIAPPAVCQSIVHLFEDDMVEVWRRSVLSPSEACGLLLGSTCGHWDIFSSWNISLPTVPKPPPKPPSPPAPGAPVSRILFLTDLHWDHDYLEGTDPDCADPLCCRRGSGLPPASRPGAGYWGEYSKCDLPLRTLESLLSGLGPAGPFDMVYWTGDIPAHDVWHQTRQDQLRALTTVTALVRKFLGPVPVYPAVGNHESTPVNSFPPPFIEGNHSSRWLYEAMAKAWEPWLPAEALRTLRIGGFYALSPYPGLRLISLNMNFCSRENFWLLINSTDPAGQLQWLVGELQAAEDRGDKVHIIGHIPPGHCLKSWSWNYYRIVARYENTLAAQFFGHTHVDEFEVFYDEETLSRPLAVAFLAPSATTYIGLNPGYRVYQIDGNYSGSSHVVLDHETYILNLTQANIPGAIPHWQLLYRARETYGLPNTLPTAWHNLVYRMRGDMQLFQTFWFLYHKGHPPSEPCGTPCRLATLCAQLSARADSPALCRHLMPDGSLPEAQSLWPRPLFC
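Fluorogenic HMU-PC substrate (9 uM final) is turned over by placental ASM in 60 min at 37 C after a 10 min compound preincubation. Reaction ended by alkaline stop (pH 10), with fluorescence read at 386/447 nm.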
IL1B secr inh: inhibitors of inflammasome signaling (IL-1 beta secretion); AID 743279; activity change, % at 57.5 µM; 4.7% of 360,000 active; THP-1 LPS/ATP IL-1B secretion, AlphaLISA, 16 h; stronger effect = lower value; in the data active = activity change below about -50%; inconclusive = mostly about -30% to -49%; note: % is set by controls: 0 for no effect and ±100 for the full control effect
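Secreted IL-1B measured by AlphaLISA bead assay after 16 h compound exposure of THP-1 cells; compounds (final up to 57.5 uM) added 1 h before LPS (250 ng/mL) and ATP (1.25 mM) stimulation; lower signal means less secretion.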
TDP1 cell noCPT: qHTS for Inhibitors of human tyrosyl-DNA phosphodiesterase 1 (TDP1): qHTS in cells in absence of CPT | AID 686978, 2013 | 15% of 420,000 active | Potency, µM (titrated, usually from 46.2 µM), without a hit: at the top dose activity change, negative = growth inhibition, usual class: inhibitors | DT40 Tdp1-/- hTDP1 cells, no CPT, ATP luminescence, 48 h; note: potency is the fitted concentration of half-maximal effect; % is set by controls: 0 for no effect and ±100 for the full control effect; nearly all actives have a fitted effect of over 55% in size
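No-CPT arm: Tdp1-/-;hTDP1 DT40 cells (400/well) plus compounds, incubated ≥48 hr at 37 °C. Readout CellTiter-Glo luminescence.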
TGFb inhibitor: inhibitors of TGF-b signaling; 1.2% of 410,000 active; Potency, µM (top dose mostly 46.1 µM), for inactives: top-dose activity, negative = inhibition, usual class: inhibitors; HepG2 CAGA-GFP TGF-b/SMAD3 reporter, GFP fluorescence, 18 h; TGF-beta stimulated, 500 pg/mL final; note: potency is the fitted concentration of half-maximal effect; % is set by controls: 0 for no effect and ±100 for the full control effect; nearly all actives have a fitted effect of over 65% in size
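Inhibition was scored as loss of TGF-beta-induced (500 pg/mL final, 18 hours, 37 degrees C) GFP in HEPG2 cells carrying a CAGA-GFP reporter, in DMEM with 1% FBS. Well GFP was summed per cell; Activity was normalised to unstimulated and stimulated DMSO wells, then concentration-response fitting.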
Starred values were filed as active, the others as inactive; [ ] = another dose, or the depositor's remark. Shown are actives, neighbours in structure and some others; about 19% of the full set was active somewhere. Unless noted, calls come from the whole dose curve; as a rule, active = well fitted curve in the direction sought with a large enough effect; inconclusive = small, poorly fitted or top-dose-only effect, or another doubt; inactive = no such curve, though single readings can be large; an effect the other way counts as inactive or inconclusive.

Screening CCC1(c2ccccc2)NC(=O)N(CC(=O)Nc2ccccc2C(=O)NC2CC2)C1=O (stereo not given) returned DT40 TDP1 CPT -4%, HepG2 tox 5%, IL1B secr inh 15, TDP1 cell noCPT 3% and TGFb inhibitor 0%.
For Cc1cc(N2CCN(C)CC2)nc2ccc(NC(=S)N3CCN(c4ccc(F)cc4)CC3)cc12 the results were DT40 TDP1 CPT inconclusive, HepG2 tox -58%, ASM inhibitor 36%, IL1B secr inh 212, TDP1 cell noCPT 10µM* and TGFb inhibitor -1%.
`C=CCn1cc(CN2CCC(C(=O)Nc3cccc(-c4cccc(F)c4)c3)CC2)c(C)n1` gave DT40 TDP1 CPT 23µM*, HepG2 tox 8.9µM*, ASM inhibitor -2%, IL1B secr inh -9, TDP1 cell noCPT 16µM* and TGFb inhibitor inconclusive.
`Cc1ccc(C(=O)Nc2cccc(-c3nc(CNC(=O)[C@@H]4C[C@@H](C)NC(=S)N4)c(C)o3)c2)s1` gave DT40 TDP1 CPT -13% and TDP1 cell noCPT inconclusive.
Cc1cn2c(=O)c(S(=O)(=O)Nc3ccc(OC(F)(F)F)cc3)c(C)nc2s1 was read as DT40 TDP1 CPT 21µM*, HepG2 tox 15%, TDP1 cell noCPT 23µM* and TGFb inhibitor 52%.
For CSC1SCC2C(=O)N(C)C(C(C)C)C(=O)OCC(NC(=O)c3cnc4ccccc4n3)C(=O)NC(C)C(=O)N(C)C1C(=O)N(C)C(C(C)C)C(=O)OCC(NC(=O)c1cnc3ccccc3n1)C(=O)NC(C)C(=O)N2C (stereo not given) the results were DT40 TDP1 CPT -72%, HepG2 tox 35%, ASM inhibitor -18%, IL1B secr inh -116*, TDP1 cell noCPT -83% and TGFb inhibitor -106%.
For Cc1ccc(NC(=O)c2cccc(S(=O)(=O)N(C)C3CCCCC3)c2)nc1 the results were DT40 TDP1 CPT inconclusive, HepG2 tox -28%, ASM inhibitor -5%, IL1B secr inh -2, TDP1 cell noCPT inconclusive and TGFb inhibitor 0%.
CCCc1c(C(=O)N/N=C(\C)c2ccc(CC(C)C)cc2)nnn1-c1nonc1N was read as DT40 TDP1 CPT 12µM*, HepG2 tox -1%, IL1B secr inh 4, TDP1 cell noCPT 6.5µM* and TGFb inhibitor -5%.
For CN(c1cccc(Cl)c1)S(=O)(=O)c1cccc(C(=O)Nc2ccc3c(c2)CCC3)c1 the results were DT40 TDP1 CPT 23µM*, HepG2 tox -6%, ASM inhibitor -9%, IL1B secr inh 1, TDP1 cell noCPT 12µM* and TGFb inhibitor -13%.
O=C(Nc1ccc(Cl)cc1C(=O)NCc1cccnc1)c1ccc(Cl)cc1Cl was read as DT40 TDP1 CPT inconclusive, HepG2 tox -13%, ASM inhibitor -1%, IL1B secr inh 0, TDP1 cell noCPT 18µM* and TGFb inhibitor -5%.
For O=C(NCC(c1ccco1)N1CCc2ccccc21)c1ccc([N+](=O)[O-])cc1 (stereo not given) the results were DT40 TDP1 CPT -13%, HepG2 tox -4%, ASM inhibitor -1%, IL1B secr inh -4, TDP1 cell noCPT -22% and TGFb inhibitor -14%.
Screening Cn1nnnc1SCCNC(=O)C1CCC(=O)N(CCc2cccc(F)c2)C1 (stereo not given) returned DT40 TDP1 CPT -8%, HepG2 tox 4%, ASM inhibitor 0%, IL1B secr inh 0, TDP1 cell noCPT -1% and TGFb inhibitor -16%.
COc1cc(/C=C/C(=O)O)ccc1OS(=O)(=O)c1c(C)cc(C)cc1C was read as DT40 TDP1 CPT -23%, HepG2 tox 5%, ASM inhibitor 8%, IL1B secr inh 17, TDP1 cell noCPT 1% and TGFb inhibitor 1%.
For CC(Sc1cn(CCNC(=O)c2ccccc2F)c2ccccc12)c1ccccc1 (stereo not given) the results were DT40 TDP1 CPT inconclusive, HepG2 tox -21%, TDP1 cell noCPT 21µM* and TGFb inhibitor inconclusive.
Screening CCC(CC)C(=O)Nc1ccc2nc(SCC(=O)N3c4ccccc4CC3C)sc2c1 (stereo not given) returned DT40 TDP1 CPT 12µM*, HepG2 tox 2%, TDP1 cell noCPT 16µM* and TGFb inhibitor 21%.
Screening O=C1CC2(CCCC2)Oc2ccc(F)cc21 returned DT40 TDP1 CPT -23%, HepG2 tox 1%, ASM inhibitor 2%, IL1B secr inh 1, TDP1 cell noCPT -12% and TGFb inhibitor 8%.
O=C(COCc1cc(-c2ccco2)on1)Nc1cccc(Cl)c1Cl was read as DT40 TDP1 CPT inconclusive, HepG2 tox -36%, TDP1 cell noCPT -10% and TGFb inhibitor 0%.
For CC(C)(C)c1ccc(-c2noc(CCC(=O)N3CCOCC3)n2)cc1 the results were DT40 TDP1 CPT inconclusive, HepG2 tox 16%, ASM inhibitor -2%, IL1B secr inh 22, TDP1 cell noCPT 18µM* and TGFb inhibitor -23%.
Screening COc1ccc(OC)c(NC(=O)C(=O)NNC(=O)c2cccs2)c1 returned DT40 TDP1 CPT -8%, HepG2 tox -14%, ASM inhibitor 5%, IL1B secr inh -5, TDP1 cell noCPT inconclusive and TGFb inhibitor -1%.
Screening Cc1ccc(C(=O)CSc2nc(C)cc(SCc3nnc(-c4ccccc4)o3)n2)cc1 returned DT40 TDP1 CPT -19%, HepG2 tox -6%, ASM inhibitor -3%, IL1B secr inh 4, TDP1 cell noCPT -28% and TGFb inhibitor -4%.
`Cc1noc(C)c1C(=O)N1CCC2(CCCN(C(=O)Nc3ccccc3)C2)CC1` gave DT40 TDP1 CPT 16% and TDP1 cell noCPT -2%.
COc1ccccc1Nc1nc(C)nc2c1oc1ccccc12 was read as DT40 TDP1 CPT 15µM*, HepG2 tox -17%, ASM inhibitor 22%, IL1B secr inh 6, TDP1 cell noCPT 9.2µM* and TGFb inhibitor -6%.
`CCOc1ccccc1C(=O)N[C@H](C(=O)OCc1cc([N+](=O)[O-])cc2c1OCOC2)C(C)C` gave DT40 TDP1 CPT inconclusive, HepG2 tox -19%, ASM inhibitor -3%, IL1B secr inh -21, TDP1 cell noCPT 16µM* and TGFb inhibitor inconclusive.
For O=C1OC(c2cccs2)=N/C1=C\c1ccc(-c2cccc(Cl)c2)o1 the results were DT40 TDP1 CPT 21µM*, HepG2 tox -22%, ASM inhibitor -1%, IL1B secr inh 26, TDP1 cell noCPT inconclusive and TGFb inhibitor 2%.
For CCOC(=O)c1c(S(=O)(=O)N2CCC(C(=O)N3CCN(c4cc(C)ccc4C)CC3)CC2)c(C)n(C)c1C the results were DT40 TDP1 CPT inconclusive, HepG2 tox -12%, TDP1 cell noCPT 23µM* and TGFb inhibitor -27%.

Source: PubChem BioAssay
